Granule exo inh: blocks lytic granule exocytosis | TALL-104 LAMP-1 surface exposure, flow cytometry; cells stimulated with thapsigargin and PMA | inhibition, % at 10 µM | 360,000 compounds, 0.66% hits;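 active means inhibition above about 55%, limit read from the data; inconclusive means no clear call, values can overlap the other calls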
NPR1 activator: GC-A (human) enzyme activation | P16066 | HEK293 GC-A cells, cGMP TR-FRET, EC30 ANP; 0% at EC30 ANP, 100% saturating ANP | activation, % at 10 µM | 370,000 compounds, 0.14% hits; in the data active means activation above about 40%
GC-B act: GC-B (human) receptor activation; activation, % at 10 µM; HEK293-GC-B cells, CNP EC30, cGMP TR-FRET; 0% at EC30 CNP, 100% saturating CNP; P20594; 370,000 compounds, 0.11% hits;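 active means activation at 10 µM reaching about 35% in either raw or pattern-adjusted values, limit read from the data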
Target sequence (P20594 whole entry, looked up): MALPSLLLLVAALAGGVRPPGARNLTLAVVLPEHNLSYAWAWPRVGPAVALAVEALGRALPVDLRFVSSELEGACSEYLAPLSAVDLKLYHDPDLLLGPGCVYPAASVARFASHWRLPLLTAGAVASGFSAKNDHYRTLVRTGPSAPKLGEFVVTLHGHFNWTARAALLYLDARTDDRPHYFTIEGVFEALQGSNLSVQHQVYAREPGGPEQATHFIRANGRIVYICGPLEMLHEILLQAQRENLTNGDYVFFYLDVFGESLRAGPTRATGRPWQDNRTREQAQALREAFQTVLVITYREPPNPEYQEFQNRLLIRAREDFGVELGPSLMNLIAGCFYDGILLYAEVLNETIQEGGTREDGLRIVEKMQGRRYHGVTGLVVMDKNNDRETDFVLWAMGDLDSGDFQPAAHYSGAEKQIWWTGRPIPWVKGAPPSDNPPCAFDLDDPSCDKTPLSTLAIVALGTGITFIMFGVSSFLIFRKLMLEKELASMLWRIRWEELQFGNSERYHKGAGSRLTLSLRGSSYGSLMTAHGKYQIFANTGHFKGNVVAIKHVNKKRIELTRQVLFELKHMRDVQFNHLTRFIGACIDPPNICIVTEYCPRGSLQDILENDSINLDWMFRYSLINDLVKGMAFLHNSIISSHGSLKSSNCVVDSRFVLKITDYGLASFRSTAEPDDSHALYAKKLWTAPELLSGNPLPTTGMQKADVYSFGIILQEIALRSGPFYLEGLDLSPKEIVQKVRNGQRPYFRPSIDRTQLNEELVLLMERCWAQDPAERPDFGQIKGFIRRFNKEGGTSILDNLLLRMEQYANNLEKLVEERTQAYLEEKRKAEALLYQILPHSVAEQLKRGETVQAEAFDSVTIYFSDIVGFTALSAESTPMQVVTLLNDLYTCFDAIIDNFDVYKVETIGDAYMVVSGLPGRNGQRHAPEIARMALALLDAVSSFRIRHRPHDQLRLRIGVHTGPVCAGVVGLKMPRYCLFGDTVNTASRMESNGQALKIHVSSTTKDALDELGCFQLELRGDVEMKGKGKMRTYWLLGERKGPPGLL
Myeloid diff 2: myeloid differentiation induction; ER-HoxA9 myeloid progenitors, lysozyme-GFP differentiation, flow cytometry; calls only at 10 µM; 360,000 compounds, 1% hits; AID 624256;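 active means normalized GFP-positive differentiation at or above the plate's own cutoff, the solvent-only control mean plus 3 SD; inconclusive means no clear call, values can overlap the other calls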;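 further: cells exposed to compound for four days before flow analysis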
Exocytosis CP01: blocks lytic granule exocytosis. shares compounds with Granule exo inh. TALL-104 cells, LAMP-1 externalization, flow cytometry; stimulated with PMA plus thapsigargin. inhibition, % at 10 µM. 1,500 compounds, 11% hits. AID 651954; in the data active means inhibition above about 60%
Each line names hits and unclear results; the compound was inactive in the other large screens (follow-up assays come after a bar, where shown); ! = not confirmed by another sample. The list is not random: actives were taken first. Their share in the collection is about 1.8%.

C=CCNC(=S)/N=c1/ccccn1C	none
COc1ccccc1N(C(=O)c1snc(C(N)=O)c1N)C(C(=O)NCc1ccccc1)c1ccc(C)o1 (stereo not given)	Granule exo inh 73 | Exocytosis CP01 inactive
COC(=O)[C@@H]1C[C@@]2(O)[C@H](O)[C@H](O)[C@H](O)C[C@H]2N1Cc1cccc2ccccc12	Granule exo inh 70 | Exocytosis CP01 inactive
C=C1c2nc3ccccc3n2C=C(c2ccc(C)cc2)N1c1ccccc1	Granule exo inh 90 | Exocytosis CP01 inactive
COc1ccccc1OCCn1cc(C(=O)C(C)C)c2ccccc21	Granule exo inh 60 | Exocytosis CP01 inactive
O=C(c1cccs1)N1CCCC(c2nc3c(nnn3Cc3c(Cl)cccc3Cl)c(=O)[nH]2)C1 (stereo not given)	Granule exo inh 77 | Exocytosis CP01 inactive
COc1ccc(C(=O)N(CCc2ccccc2)Cc2cccs2)c(OC)c1	Granule exo inh 64 | Exocytosis CP01 inactive
CNC(=O)/C(C#N)=C/c1cn(CC(=O)OC)c2ccccc12	none
O=C(Nc1cccc(-c2csc(Nc3cccc(C(F)(F)F)c3)n2)c1)c1ccccc1	Granule exo inh 75 | Exocytosis CP01 inactive
COc1cccc(C(C(=O)NC2CCCCC2)N(C(=O)c2ccco2)c2ccccc2OC)c1 (stereo not given)	Granule exo inh 89 | Exocytosis CP01 inactive
O=C1/C(=C/c2ccncc2)Oc2cc(OS(=O)(=O)c3ccccc3)ccc21	none
CCCCNC(=O)/C(=C\c1ccc([N+](=O)[O-])o1)NC(=O)c1ccccc1	none
O=C(/C=C/c1ccccc1)N1CCC[C@H]1CO	none
COc1ccc2c(c1)CCCC21NC(=O)NC1=O (stereo not given)	none
O=C1C[C@@H](C(=O)Nc2ccc(Cl)cc2)[C@@H](c2ccccc2)O1	none (no result: Granule exo inh, Myeloid diff 2)
CCOC(=O)C1(Cc2cccc(Cl)c2)CCCN(C(=O)c2c(CC)noc2C)C1 (stereo not given)	Granule exo inh 59 | Exocytosis CP01 inactive
COCCNc1nc(Nc2ccc(C)cc2C)c2sccc2n1	Granule exo inh inconclusive, Myeloid diff 2 inconclusive
Cc1ccc(C(=O)OCC(=O)Nc2cc(Cl)ccc2C#N)o1	none
COc1ccc(F)cc1-c1cc(C(=O)NCc2cccc(Cl)c2)[nH]n1	none
C=CCN1C(=O)C(=Cc2ccc3c(c2)CCC3)SC1=S	none
Fc1ccc(-c2cc3nc(-c4ccccc4)cc(N4CCN(CCN5CCOCC5)CC4)n3n2)cc1	Granule exo inh 73, Myeloid diff 2 active | Exocytosis CP01 inactive
Cc1ccc(NC(=S)NNC(=O)c2cnccn2)cc1	none (no result: Granule exo inh, Myeloid diff 2)
COc1ccc(Cc2nnc(NC(=O)C3CCN(C(=O)c4ccco4)CC3)s2)cc1	Granule exo inh 57 | Exocytosis CP01 inactive
CCNC(=O)C1CCCN(C(=O)c2ccc(C(=O)OC)cc2)CC1 (stereo not given)	none
O=C1CN(C(=O)CN2CCN(S(=O)(=O)c3ccccc3)CC2)c2ccccc2N1	none
O=C(NCc1ccccc1Cl)c1ccncc1	Granule exo inh 66 | Exocytosis CP01 inactive
CN1CCN(c2cc(-c3ccccc3)nc3cc(-c4ccc(F)cc4)nn23)CC1	Granule exo inh 103 | Exocytosis CP01 100
CN(CCCC1CCCC1)C(=O)c1cc(COc2ccc(F)c(F)c2)on1	Granule exo inh 68 | Exocytosis CP01 inactive
Cc1cc2c(cc1C)CSC(c1c(O)ccc3ccccc13)SC2	Granule exo inh 76 | Exocytosis CP01 inactive
CC(C)=CCC/C(C)=C/CNC(=O)C[C@H]1C[C@H](C(=O)N2CCOCC2)[C@@]2(C)c3[nH]c4ccc(Cl)cc4c3CCN2C1=O	Granule exo inh 70 | Exocytosis CP01 inactive
O=C(CC(=O)c1ccccc1)c1ccccc1	none
O=c1c(Cl)c2oc3ccccc3nc-2c2ccccc12	Granule exo inh 102, Myeloid diff 2 active (no result: NPR1 activator, GC-B act) | Exocytosis CP01 77
CC1CC(C)CN(C(=O)c2ccc(-c3ccc([N+](=O)[O-])cc3)o2)C1 (stereo not given)	Granule exo inh 74, Myeloid diff 2 inconclusive | Exocytosis CP01 inactive
C#CCNC(=O)C[C@@H]1C[C@@]2(C(=O)OCC)CCC=C2N(Cc2ccc(Cl)cc2Cl)C1=O	none
Cc1ccc(CN2CCCCC(NC(=O)Nc3ccccc3)C2=O)cc1 (stereo not given)	none (no result: Granule exo inh, Myeloid diff 2)
CCOC(=O)c1c(-c2ccc(C)o2)csc1NC(=O)COC(=O)c1cccs1	Granule exo inh 97 | Exocytosis CP01 inactive
CCOc1ccccc1N(C(=O)c1ccco1)C(C(=O)NC1CCCC1)c1cccs1 (stereo not given)	Granule exo inh 60 | Exocytosis CP01 inactive
Cc1ccc(C(=O)N/C(=C\c2ccc(-c3ccccc3[N+](=O)[O-])o2)C(=O)NCCCN(C)C)cc1	Granule exo inh 77 | Exocytosis CP01 inactive
O=C(COc1ccccc1)Nc1ccccc1N1CCCCC1	none
Cc1cccc(CCN(CC(=O)NCc2ccc(F)cc2)C(=O)c2csnn2)c1	Granule exo inh 68 | Exocytosis CP01 inactive
CCN1CCN(Cc2ccc(NC(=O)c3ccc(C)c(NC(=O)C[C@@H]4NC(=O)[C@H](Cc5ccccc5)NC4=O)c3)cc2C(F)(F)F)CC1	Granule exo inh 76! | Exocytosis CP01 inactive
COC(=O)C[C@@H]1CC[C@H]2[C@@H](COc3ccc(NC(=O)NC(C)C)cc3C(=O)N2C)O1	none (no result: Granule exo inh, Myeloid diff 2)
Cn1nc(-c2ccc(Cl)cc2)c2cc(C(=O)N3CCN(c4ccccc4)CC3)sc21	none (no result: NPR1 activator, GC-B act)
COc1cccc(CNCCc2c[nH]c3ccccc23)c1OCc1ccccc1	Granule exo inh 65 (no result: Myeloid diff 2) | Exocytosis CP01 inactive
COc1ccc(CSc2nnc(SCc3ccccc3)s2)cc1	none (no result: Granule exo inh, Myeloid diff 2)
COc1ccc(OC)c(-c2csc(NC(=O)Cc3ccc(OC)c(OC)c3)n2)c1	Granule exo inh 64 | Exocytosis CP01 inactive
O=C(CCc1ccccc1)NN1C(=O)C2C3C=CC(O3)C2C1=O (stereo not given)	none
CN(CC(=O)NCC1CCCO1)S(=O)(=O)c1ccc2ccccc2c1 (stereo not given)	none
O=C(NCc1ccco1)c1ccc2sc([C@@H]3O[C@H](CO)[C@@H](O)[C@H]3O)nc2c1	none
Cn1c(SCc2cccc(C#N)c2)nc2ccccc2c1=O	Granule exo inh 71 | Exocytosis CP01 inactive
CC(C)c1ccccc1NC(=O)[C@@H]1CCCN1S(=O)(=O)c1cccc2cccnc12	none (no result: Granule exo inh, Myeloid diff 2)
CCS(=O)(=O)Nc1ccc2c(c1)C(=O)N(C)[C@@H]1CC[C@H](CC(=O)OC)O[C@H]1CO2	none (no result: Granule exo inh, Myeloid diff 2)
N#Cc1c(N)nc(N)nc1Nc1ccc(Br)cc1	none
CCN(CC)C(=O)C1=C(C)N(Cc2ccc(F)cc2)C(=O)C(CC(=O)NCCN2CCOCC2)C1 (stereo not given)	none
CC(C)=CCC/C(C)=C/CNC(=O)CC1C[C@H](C(=O)N2CCOCC2)[C@@]2(C)c3[nH]c4ccccc4c3CCN2C1=O (stereo not given in full)	none

Screening data (PubChem BioAssay)
